# Test results published in PubChem BioAssay (Tox21).
# Inconclusive results are not listed. A number with no mark means an inactive call. The source made the active and inactive calls. The call rests on the fitted dose curve; in most records, active means well fitted cell-killing curve with a large enough effect in the repeat runs; inconclusive means weak or mixed curves, or effect the other way; inactive means no such curve, though single readings can be large or run the other way.
# Assay: Caspase-3/7 induction in CHO-K1 cells by small molecules, qHTS cell viability counter screen (AID 1346979); further: nearly all actives have a fitted effect of over 35% in size
# Settings: CellTiter-Fluor fluorescence, 17 h; series mostly up to 92.4 µM; activity change, negative = cytotoxicity: at the top concentration
# Excerpt: National Center for Advancing Translational Sciences [NCATS]
# NIH Chemical Genomics Center [NCGC]
# U.S. Environmental Protection Agency [EPA]
# National Institutes of Environmental Health Sciences [NIEHS]
# National Toxicology Program [NTP]
# U.S. Food and Drug Administration [FDA]
# Apoptosis is a process of programmed cell death and plays a central role in the development of multicellular organisms. It is a highly regulated process and induces cell death by activating caspases, which are the members of cysteine aspartic acid-specific protease (caspase) family. Caspases involved in apoptosis are classified by their mechanism of action as initiator caspases (caspase-2, -8, -9 and -10) and executioner caspases (caspase-3, -6, and -7). Inhibition of apoptosis results in number of cancers, autoimmune diseases, inflammatory diseases and viral infection. To identify small molecule compounds that induce apoptosis, a homogeneous, luminescent Caspase-Glo 3/7 assay was used. Wild type CHO-K1 cells were used to screen Tox21 libraries for identifying caspase-3/7 activity inducers. Also cytotoxicity of the compounds was tested in parallel by measuring the cell viability using CellTiter-Fluor assay system in the same wells.
# Tox21 Assay Protocol Summary:
# CHO-K1 cells were dispensed at 1,500 per well in 5uL of culture medium into white solid bottom 1536-well plates (Corning Life Sciences, Corning, NY) using a Multidrop Combi (Thermo Scientific, Waltham, MA) dispenser. The assay plates were incubated at 37 C and 5% CO2 for 5hr, and then 23nL of compounds dissolved in DMSO and positive control were transferred using a Pintool station (Wako, San Diego, CA). The assay plates were incubated at 37C and 5% CO2 for 17hr. For cytotoxicity read, after 16hr incubation at 37C, 1uL CellTiter-Fluor reagent (Promega Corporation, Madison, WI) was added to each well of the assay plates using Flying Reagent Dispenser (FRD, Aurora Discovery, San Diego, CA). After 1hr incubation at 37C and 5% CO2, the fluorescence signal was quantified using a ViewLux plate reader (PerkinElmer, Shelton, CT).
# On the % scale 0 is the no-effect control and ±100 the full control effect; potency means the concentration at half of the fitted maximal effect.
SMILES,"activity change, negative = cytotoxicity",Potency
Cc1ccc(S(=O)(=O)NC(=O)NC2CCCCC2)cc1,3.24% [at 42.5 µM],–
CC1CCCO1 (stereo not given),8.76%,–
CC(=O)OCCC1CCCCC1,-1.07%,–
O=C(CCS)OCC(COC(=O)CCS)(COC(=O)CCS)COC(=O)CCS,-3.24%,–
NC(=O)CCCCC(N)=O,-0.093%,–
CC(=O)OC(C)C[N+](C)(C)C (stereo not given),-0.549% [at 42.5 µM],–
CCCCC[C@H](O)/C=C/[C@H]1[C@H](O)CC(=O)[C@@H]1C/C=C\CCCC(=O)O,-7.29% [at 42.5 µM],–
CCOCCC(=O)OCC,5.49%,–
FC(F)(F)C(F)(F)C(F)(F)C(F)(F)CCI,1.26% [at 42.5 µM],–
CO[C@@H]1[C@@H](OC)[C@H](C)[C@@](O)(CC(=O)O)O[C@H]1[C@H](C)[C@H]1O[C@@]2(CC[C@@](C)([C@H]3CC[C@@](C)([C@@H]4O[C@@H]([C@H]5O[C@](C)(O)[C@H](C)C[C@@H]5C)C[C@@H]4OC4C[C@H](OC)[C@@H](OC)[C@H](C)O4)O3)O2)C[C@H](O)[C@H]1C (stereo not given in full),–,1.33 µM (active)
CCCCCCC(O)CCCCCCCCCCC(=O)OC (stereo not given),1.07%,–
COc1ccc2nc(S(=O)Cc3ncc(C)c(OC)c3C)[nH]c2c1 (stereo not given),–,67.8 µM (active)
CNS(=O)(=O)c1cc(C(=O)N2CCC(CCN3C4CCC3CC(n3c(C)nc5ccccc53)C4)(c3cccc(F)c3)CC2)c(Cl)cc1F (stereo not given),–,17.2 µM (active)
CC(C)c1ccc(C#N)cc1,7.12%,–
COc1ccc(CCN(C)CCCN2CCc3cc(OC)c(OC)cc3CC2=O)cc1OC,2.59% [at 42.5 µM],–
CNC1CCCN(c2c(F)cc3c(=O)c(C(=O)O)cn(C4CC4)c3c2OC)C1 (stereo not given),0.275% [at 42.5 µM],–
CCC(CO)(CO)CO,6.94%,–
CC1=CC[C@@H]2C[C@H]1C2(C)C,-0.814% [at 19 µM],–
Nc1ccc(N=Nc2ccc(N)cc2)cc1,–,24.3 µM (active)
O=C(C(=O)c1ccco1)c1ccco1,4.23%,–

SMILES,"activity change, negative = cytotoxicity",Potency
CCCCCC,2.54%,–
Cc1ccc2c(c1)CCCN2,-0.936%,–
CC(=O)OCC(=O)[C@@]1(OC(C)=O)[C@@H](C)C[C@H]2[C@@H]3C[C@H](F)C4=CC(=O)C=C[C@]4(C)[C@@]3(F)[C@@H](O)C[C@@]21C,-0.261% [at 42.5 µM],–
COC(CC(C)CCCC(C)(C)O)OC (stereo not given),3.57%,–
CC(=O)Oc1cccc(O)c1,4.01% [at 42.5 µM],–
COc1cc(S(=O)(=O)Nc2ccccc2)c(OC)cc1N,-0.163%,–
CC(C)N(C)C,8.18%,–
C1CCCCC1,0.473%,–
CCCCCCCCCCCCCOC(=O)CCSCCC(=O)OCCCCCCCCCCCCC,0.0364% [at 19 µM],–
CC1C(C)(C)C2=C(C(=O)CCC2)C1(C)C (stereo not given),1.67%,–
N[C@@H](Cc1cc(I)c(O)c(I)c1)C(=O)O,–,23.7 µM (active)
O=C(Oc1ccccc1)c1ccc2ccccc2c1O,-7.04%,–
O=C(O)c1ccc(O)cc1O,-0.436%,–
O[C@@H](CNC[C@H](O)[C@H]1CCc2cc(F)ccc2O1)[C@@H]1CCc2cc(F)ccc2O1,–,33.5 µM (active)
CC(C)OC(=O)c1ccccc1C(=O)OC(C)C,6.47%,–
CCC(=O)OCc1ccc(OC)cc1,10.8%,–
O=NN(CCCl)C(=O)NCCCl,3.41% [at 42.5 µM],–
CCCCCCCCCCCCCCN(C)C,2.75% [at 19 µM],–
CCN(CC)CCNC(=O)c1cc(Cl)c(N)cc1OC,6.56% [at 42.5 µM],–
CC(C)(C)C1(CCc2ccc(Cl)cc2)CO1 (stereo not given),3.67%,–
